Results filed as inconclusive are left out. The source made the active and inactive calls. Unless noted, calls come from the whole dose curve; as a rule, active = well fitted curve in either direction with a large enough effect (not every such curve was filed as active); inconclusive = small, poorly fitted or top-dose-only effect, or another doubt; inactive = flat fitted curve, though single readings scatter.

For test [1], the target named is Lysosomal acid glucosylceramidase (Homo sapiens) (UniProt P04062). Description: Glucocerebrosidase-p2 (AID 348; in the data active = potency below about 10 µM; note: potency is the fitted concentration of half-maximal effect). Conditions: purified GBA, blue fluorogenic substrate, 40 min. In short, it runs like this: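 Compounds titrated from 0.6 nM upwards against 0.2 nM enzyme in pH 5.9 citric acid/KH2PO4, taurocholate, tween-20; blue fluorogenic substrate 80 uM, 40 min room temperature, stopped and read Ex 365/Em 440 for AC50.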
Sequence of Lysosomal acid glucosylceramidase (Homo sapiens) (P04062 whole entry, looked up): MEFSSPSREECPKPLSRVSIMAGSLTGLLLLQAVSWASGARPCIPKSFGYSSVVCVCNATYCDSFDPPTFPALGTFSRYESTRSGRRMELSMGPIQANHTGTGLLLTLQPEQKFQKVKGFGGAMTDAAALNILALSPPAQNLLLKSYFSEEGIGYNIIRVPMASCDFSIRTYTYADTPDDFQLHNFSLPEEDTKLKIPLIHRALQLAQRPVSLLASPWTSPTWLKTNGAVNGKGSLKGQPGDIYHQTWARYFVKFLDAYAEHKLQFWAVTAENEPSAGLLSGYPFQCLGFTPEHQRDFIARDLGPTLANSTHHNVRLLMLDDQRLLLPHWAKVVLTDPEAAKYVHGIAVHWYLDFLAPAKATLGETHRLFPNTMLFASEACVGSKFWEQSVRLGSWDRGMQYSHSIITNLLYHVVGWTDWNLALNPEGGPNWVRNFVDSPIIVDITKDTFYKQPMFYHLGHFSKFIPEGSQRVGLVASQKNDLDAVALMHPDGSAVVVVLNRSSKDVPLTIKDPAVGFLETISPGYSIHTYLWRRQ

Test [2] is described as follows: AP1 Signaling Pathway (AID 357). Note: % is set by controls: 0 for no effect and ±100 for the full control effect. The conditions noted are these: ME-180 AP-1-bla reporter, EGF-induced, beta-lactamase ratio, 5 h; at 7.69 µM (top of the series) unless noted. Put shortly: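 Cells are seeded overnight, exposed to compound titrations and an EC50 level of EGF for 5 hours at 37 °C, then loaded with CCF4 dye for 2.5 hours. Beta-lactamase activity under the AP-1 element is read as a blue/green ratio.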

Test [3] in a line: NFAT Signaling Pathway (AID 444).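 Note: carbachol stimulus at about its EC50 of 1 µM final; % is set by controls: 0 for no effect and ±100 for the full control effect.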 Conditions: Jurkat NFAT-bla M1, carbachol, beta-lactamase ratio, 5 h; at 7.69 µM (top of the series) unless noted. Put shortly: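 Read-out: CCF4 FRET ratio (460 nm/530 nm) after 1 h RT dye loading, used for %activity and AC50 from titration series. Cells: Jurkat NFAT-β-lactamase/M1 line, treated with compound plus 1 uM carbachol for 5 h, 37 °C.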

A short description of test [4]: Stat Signaling Pathway (AID 446).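 Note: ME-180 cervical cancer cells given 40 pM IL-6 alongside compound; SIE-controlled beta-lactamase reporter measured as 460/530 nm FRET emission ratio; % is set by controls: 0 for no effect and ±100 for the full control effect.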 Conditions: ME-180 SIE beta-lactamase reporter, IL-6 stimulated, 5 h; at 7.69 µM (top of the series) unless noted. Put shortly:
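ME-180 cells carrying a SIE-driven beta-lactamase reporter are stimulated with 40 pM IL-6 for 5 h at 37C in the presence of compound. The 460/530 nm FRET substrate ratio is read after 2.5 h at RT. Data are normalised to 300 pM IL-6 and to 125 nM JAK inhibitor controls.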

Test [5] deals with Glucocorticoid receptor (Homo sapiens) (UniProt P04150). Description: GR-EFC Redistribution (AID 451; calls by dose curve; note: potency is the fitted concentration of half-maximal effect). The conditions noted are these: CHO-K1 GR-EFC translocation, beta-gal luminescence, 2 h. Put shortly:
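Translocation of GR-ED fusion to nuclear EA restores b-gal, read by luminescence after 1 h room-temperature detection. Engineered CHO-K1 biosensor cells, 1,000/well, exposed 2 h at 37 C to titrations up to 46 uM final.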

For test [6], the target named is Mitogen-activated protein kinase 10 (Mus musculus) (UniProt Q61831). Description: JNK3 AlphaScreen Assay (AID 530).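 Note: kinase came from lysate of stimulated human HepG2 cells; signal reports phosphorylation of biotinylated GST-cJun 1-79 at Ser73 with 10 µM ATP; % is set by controls: 0 for no effect and ±100 for the full control effect.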 The conditions noted are these: JNK3 lysate, c-Jun phosphorylation; series mostly up to 57.1 µM. Put shortly:
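Compound titrations were preincubated 15 minutes at room temperature with substrate, antibody and pre-activated JNK3-containing HepG2 lysate. Reactions were started with 10 uM ATP and stopped with EDTA-containing bead buffer for AlphaScreen detection.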
A general note: Alpha assays give light when donor and acceptor beads are brought close together.

The target of test [7] is 3',5'-cyclic-AMP phosphodiesterase 4B (Homo sapiens) (UniProt Q07343). As to the kind of experiment: qHTS Assay for Inhibitors of PDE-IV (AID 607; active = well fitted activation curve with a large enough effect in the main read-out, with a control signal flat, not every such curve was filed as active; note: % of control where 0% means no effect). Conditions: HEK293 ACTOne CNG channel cells, membrane potential fluorescence; series mostly up to 22.9 µM. Put shortly:
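HEK293 ACTOne cells with CNG channel (1000/well), endogenous PDE4; membrane potential dye, compounds up to 22.9 uM final. Fluorescence Ex 535/Em 590; RO 20-1724 (100 uM final) as reference.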

Test [8] in a line: qHTS Assay for Lipid Storage Modulators (AID 1519; calls by dose curve). The conditions noted are these: Drosophila S3 cells, BODIPY lipid droplet/cell ratio, laser cytometry, cells loaded with oleic acid; for activity change, negative = inhibition: at 57.5 µM (top of the series). Put shortly:
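Cells seeded at 5,000 per well were treated with compounds over a concentration series and loaded with oleic acid (400 uM, as added). Lipid droplet fluorescence (488 nm excitation, 500-530 nm channel) was read by laser-scanning cytometry and normalized to 20 uM Triacsin C.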
A general note: In qHTS, concentration-response curves come from the screen itself.

Test [9] in a line: Primary qHTS for small molecule stabilizers of the endoplasmic reticulum resident proteome: Secreted ER Calcium Modulated Protein (SERCaMP) assay (AID 1508630; active = well fitted curve in the direction sought with a large enough effect; an effect the other way counts as inactive or inconclusive; note: % is set by controls: 0 for no effect and ±100 for the full control effect). Conditions: SH-SY5Y GLuc-SERCaMP (Gaussia luciferase released on ER calcium loss) secretion, thapsigargin, luminescence; series mostly up to 38.4 µM. In short, it runs like this:
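GLuc-SERCaMP-expressing SH-SY5Y cells, pretreated 16 h with compound, are challenged with thapsigargin to empty ER calcium stores; after 4 h, coelenterazine is added directly to the medium and luminescence is imaged.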

In test [10] the target is Glucocorticoid receptor (Homo sapiens) (UniProt P04150). Description: GR-GFP Redistribution (AID 450;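 active = compounds whose dose series gives a full or clear partial fitted curve of increased nuclear translocation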; note: potency is the fitted concentration of half-maximal effect). Conditions: U2OS GR-GFP nuclear translocation, laser cytometry, 2 h.
Sequence of Glucocorticoid receptor (Homo sapiens) (P04150 whole entry, looked up, the tested form may be a part): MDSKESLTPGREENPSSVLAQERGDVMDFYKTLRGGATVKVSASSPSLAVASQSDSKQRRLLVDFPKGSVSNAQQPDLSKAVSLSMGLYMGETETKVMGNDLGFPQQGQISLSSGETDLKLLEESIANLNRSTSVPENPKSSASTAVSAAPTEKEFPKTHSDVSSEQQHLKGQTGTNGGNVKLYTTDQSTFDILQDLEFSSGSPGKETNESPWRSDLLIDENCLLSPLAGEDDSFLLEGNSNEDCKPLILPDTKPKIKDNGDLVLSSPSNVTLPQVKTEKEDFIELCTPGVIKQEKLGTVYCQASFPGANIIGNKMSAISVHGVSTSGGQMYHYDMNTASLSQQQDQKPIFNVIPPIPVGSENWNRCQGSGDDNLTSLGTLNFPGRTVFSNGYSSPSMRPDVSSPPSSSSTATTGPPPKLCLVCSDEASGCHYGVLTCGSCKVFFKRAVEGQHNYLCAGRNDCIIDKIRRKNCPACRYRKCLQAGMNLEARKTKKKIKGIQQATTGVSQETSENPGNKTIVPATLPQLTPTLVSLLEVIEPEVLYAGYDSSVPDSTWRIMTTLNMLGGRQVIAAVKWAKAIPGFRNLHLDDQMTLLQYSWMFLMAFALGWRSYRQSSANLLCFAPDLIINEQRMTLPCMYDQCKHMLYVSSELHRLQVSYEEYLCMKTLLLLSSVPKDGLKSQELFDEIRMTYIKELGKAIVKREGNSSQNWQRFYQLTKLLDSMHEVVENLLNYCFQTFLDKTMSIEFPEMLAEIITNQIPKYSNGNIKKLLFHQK
Test [11] is described as follows: Confirmation and Secondary Assay for Modulators of Hemoglobin Beta Chain Splicing at IVS2 654 locus (AID 910; active = well fitted curve in the direction sought with a large enough effect; an effect the other way counts as inactive or inconclusive;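 note: HeLa cells stably carrying EGFP split by mutant beta-globin IVS2-654 intron; per-well total GFP intensity by laser scanning cytometry after 2-day treatment; % of control where 0% means no effect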). The conditions noted are these: HeLa EGFP-654 splicing reporter, GFP fluorescence, 48 h; series mostly up to 38.3 µM. Put shortly:
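Readout: per-well total peak green fluorescence (488 nm ex, 500–520 nm em) from objects 5–250 µm, reflecting correct splicing of an EGFP-654 reporter. Compounds were applied for 2 days at 37 °C to overnight-plated HeLa EGFP-654 cells; controls were DMSO and 500 nM IVS2-654 PNA.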

Test [12] can be described thus: qHTS Assay for Identification of Small Molecule Agonists for Hypoxia Response Element Signaling Pathway (AID 914; active = well fitted activation curve with a large enough effect in the signal ratio, with a control signal flat, not every such curve was filed as active; the % refers to the signal ratio; note: % of control where 0% means no effect). The conditions noted are these: ME-180 (cervical carcinoma) HRE-bla reporter, beta-lactamase ratio, CoCl2, 17 h; activation: stronger effect = higher value. In short, it runs like this: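 Cells were plated overnight, pin-dosed with compound in a titration series, co-stimulated with EC50 CoCl2 and incubated 17 hours at 37 degrees Celsius. CCF4 substrate was then loaded, and AC50 values came from the 460nm/530nm ratio.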

Test [13] can be described thus: Confirmation and Secondary Assay for Modulators of Hemoglobin Beta Chain Splicing at IVS2 705 locus (AID 930; active = well fitted curve in the direction sought with a large enough effect; an effect the other way counts as inactive or inconclusive;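 note: HeLa cells stably expressing the EGFP-705 splicing reporter; GFP fluorescence per well restored by corrected splicing of the IVS2-705 intron in EGFP; % of control where 0% means no effect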). Conditions: HeLa EGFP-705 splicing reporter, GFP fluorescence, 48 h; series mostly up to 38.3 µM. Put shortly:
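Splice-correction reporter: EGFP cDNA split by beta-globin intron 2 bearing the 705 mutation, stably in HeLa. Compound incubation 2 days, 37C; fluorescent objects 5-250 µm summed per well.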

Test [14] addresses Ubiquitin carboxyl-terminal hydrolase 1 (Homo sapiens) (UniProt O94782). As to the kind of experiment: Inhibitors of USP1/UAF1: Pilot qHTS (AID 504865; active = well fitted curve in the direction sought with a large enough effect; an effect the other way counts as inactive or inconclusive;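 note: rhodamine fluorescence freed from ubiquitin-rhodamine substrate followed over time; top concentration of the series differs between compounds; % is set by controls: 0 for no effect and ±100 for the full control effect; nearly all actives have a fitted effect of over 35% in size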). The conditions noted are these: purified USP1/UAF1, Ub-rhodamine cleavage fluorescence; series mostly up to 54.9 µM. In short, it runs like this:
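USP1/UAF1 complex (1nM) preincubated with compound 15 min at room temperature, then Ub-Rho substrate (150nM final) added. Fluorescence read kinetically at 480/540 nm, 6 reads every 60 seconds. Buffer: 50mM HEPES pH 7.8, 0.5mM EDTA, 0.1 mg/ml BSA, 1mM TCEP, 0.01% Tween-20.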

The mark [15] stands for this setting: measured here: cell count channel max response.
The mark [16] stands for this setting: measured here: lipid channel max response.

Sequence of 3',5'-cyclic-AMP phosphodiesterase 4B (Homo sapiens) (Q07343 whole entry, looked up): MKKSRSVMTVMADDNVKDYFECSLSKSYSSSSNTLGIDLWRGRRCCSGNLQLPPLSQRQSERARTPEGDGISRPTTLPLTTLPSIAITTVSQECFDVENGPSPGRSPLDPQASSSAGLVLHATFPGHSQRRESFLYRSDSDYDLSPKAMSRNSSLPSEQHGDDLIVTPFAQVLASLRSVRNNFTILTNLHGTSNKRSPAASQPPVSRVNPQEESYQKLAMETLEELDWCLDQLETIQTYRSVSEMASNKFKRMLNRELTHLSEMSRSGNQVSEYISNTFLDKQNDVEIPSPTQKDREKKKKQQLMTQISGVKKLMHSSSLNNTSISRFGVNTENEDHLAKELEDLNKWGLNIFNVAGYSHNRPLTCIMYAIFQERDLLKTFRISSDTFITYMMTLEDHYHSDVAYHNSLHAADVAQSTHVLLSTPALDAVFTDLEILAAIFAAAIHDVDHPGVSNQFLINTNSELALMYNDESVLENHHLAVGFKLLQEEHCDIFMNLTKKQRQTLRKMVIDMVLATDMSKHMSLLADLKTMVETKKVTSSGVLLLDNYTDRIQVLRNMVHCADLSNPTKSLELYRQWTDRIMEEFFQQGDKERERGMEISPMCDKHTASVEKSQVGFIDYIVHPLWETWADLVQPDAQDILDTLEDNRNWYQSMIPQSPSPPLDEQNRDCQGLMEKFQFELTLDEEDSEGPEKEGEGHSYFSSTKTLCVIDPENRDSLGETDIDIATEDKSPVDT
Sequence of Ubiquitin carboxyl-terminal hydrolase 1 (Homo sapiens) (O94782 whole entry, looked up): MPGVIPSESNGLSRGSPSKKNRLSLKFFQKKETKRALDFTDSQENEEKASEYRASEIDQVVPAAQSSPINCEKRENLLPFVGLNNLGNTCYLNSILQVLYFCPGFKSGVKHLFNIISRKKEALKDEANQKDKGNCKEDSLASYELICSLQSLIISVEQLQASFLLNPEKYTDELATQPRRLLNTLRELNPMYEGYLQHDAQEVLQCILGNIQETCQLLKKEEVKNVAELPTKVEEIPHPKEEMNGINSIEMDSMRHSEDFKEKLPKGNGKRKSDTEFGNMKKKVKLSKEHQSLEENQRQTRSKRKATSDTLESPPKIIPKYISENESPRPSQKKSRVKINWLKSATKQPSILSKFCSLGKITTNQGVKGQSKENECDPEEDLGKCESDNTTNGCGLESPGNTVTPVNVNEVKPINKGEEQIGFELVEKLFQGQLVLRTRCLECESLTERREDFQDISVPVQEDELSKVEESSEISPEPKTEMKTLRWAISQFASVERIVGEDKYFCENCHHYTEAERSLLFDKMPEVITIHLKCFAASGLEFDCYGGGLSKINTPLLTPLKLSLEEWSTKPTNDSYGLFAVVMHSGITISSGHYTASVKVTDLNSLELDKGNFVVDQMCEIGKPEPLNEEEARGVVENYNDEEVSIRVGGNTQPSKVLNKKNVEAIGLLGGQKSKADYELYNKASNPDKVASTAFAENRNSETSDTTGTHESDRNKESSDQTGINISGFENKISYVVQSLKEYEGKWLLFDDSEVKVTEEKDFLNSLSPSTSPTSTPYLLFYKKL

Consider `Cc1noc(C)c1C(=O)N1CCC[C@@]2(CCN(C(c3ccccc3)c3ccccc3)C2)C1`, for which the Potency in test [1] is > 11.4 µM (inactive); in test [5], > 46 µM (inactive). Further, the results for the activity change, negative = inhibition in test [2], in test [3] and in test [8] were -7.96% (inactive), -12.7% (inactive) and 2.35% (inactive), respectively. The activity, negative = inhibition in test [4] was -6.89% (inactive). The Potency result in [6] and in test [7] was “inactive” each time. In addition, the max response in test [8] (setting [15]) came to 12.4%; in test [8] (setting [16]) it was 16.6%. The outcome in [9] was inactive.

With `O=C(c1ccncc1)N1CCC[C@@]2(CCN(C(c3ccccc3)c3ccccc3)C2)C1`, the results for the Potency in test [1] and in test [5] were > 11.4 µM (inactive) and > 46 µM (inactive), respectively. Besides, the activity change, negative = inhibition in test [2] was -4.57% (inactive); in [3], 17.1% (inactive); in test [8], -4.39% (inactive). The activity, negative = inhibition in [4] was 0.76% (inactive). Moreover, in [6], the Potency result was “inactive”. Also, the max response in test [8] (setting [15]) is -3.62%; in test [8] (setting [16]), -3.76%. In addition, in test [9], the result was inactive.

As for `CC(=O)N1CCC[C@@]2(CCN(C(=O)Nc3ccccc3)C2)C1`, the Potency in [1] is > 11.4 µM (inactive); in [5], > 46 µM (inactive). Also, the activity change, negative = inhibition in test [2] was 10.4% (inactive); in [3], 22.8% (inactive); in test [8], 3.44% (inactive). Further, the activity, negative = inhibition in test [4] was -3.7% (inactive). Further, the Potency result in [6] and in test [7] was “inactive” throughout. In addition, the max response is -12.3% in [8] (setting [15]) and -5.99% in [8] (setting [16]). In addition, the result in [9] was inactive.

For `COC(=O)N1CCC[C@@]2(CCN(C(=O)NC(C)C)C2)C1`, the Potency in [1] was > 11.4 µM (inactive); in [5], > 46 µM (inactive). In addition, the figures for the activity change, negative = inhibition in [2], in test [3] and in test [8] were -4.17% (inactive), -22.1% (inactive) and 2.29% (inactive), respectively. In test [4], the activity, negative = inhibition is 8.06% (inactive). Also, the Potency result in test [6] and in test [7] was “inactive” each time. The values for the max response in test [8] (setting [15]) and in [8] (setting [16]) were -6.98% and -3.79%, respectively. Also, the outcome in test [9] was inactive.

Turning to `CS(=O)(=O)N1CCC2(CC1)CN(C(=O)Nc1cccc(F)c1)C2`, the Potency is > 11.4 µM (inactive) in test [1] and > 46 µM (inactive) in test [5]. Besides, the activity change, negative = inhibition in test [2] was 0.393% (inactive); in [3], 3.65% (inactive); in [8], 5.56% (inactive). The activity, negative = inhibition in [4] is 13.3% (inactive). Also, the Potency result in test [6] and in test [7] was “inactive” in each case. Also, the max response in test [8] (setting [15]) amounted to 15.2%; in test [8] (setting [16]), 24.9%. Further, in test [9], the result was inactive.

On to `COc1ccccc1CNc1ncncc1-c1ccccc1CN(C)C`, for which the Potency in [1] is > 11.4 µM (inactive); in test [10], > 46 µM (inactive); in [5], > 46 µM (inactive). Further, the activity change, negative = inhibition in test [2] is -14.2% (inactive); in test [3], -25.5% (inactive); in test [8] it was 5.27% (inactive). Moreover, the activity, negative = inhibition in [4] is 6.72% (inactive). Moreover, the Potency result in [6], in [7], in [11] and in [14] was “inactive” each time. In addition, the activation in test [12] was -9.29% (inactive). The result in test [13] and in [9] was inactive. Besides, the max response came out at 12.7% in test [8] (setting [15]) and 17.5% in test [8] (setting [16]).

`Cc1cccc(CNc2ncnc3ccc(-c4ccccc4C#N)cc23)c1`: the results for the Potency in test [1], in test [10] and in [5] were > 11.4 µM (inactive), > 46 µM (inactive) and > 46 µM (inactive), respectively. Besides, the values for the activity change, negative = inhibition in [2], in test [3] and in [8] were -28.4% (inactive), 12.9% (inactive) and 0.748% (inactive), respectively. Further, the activity, negative = inhibition in test [4] is -7.62% (inactive). Moreover, the Potency entry in test [6] and in test [11] was “inactive” in each case. Further, the result in [13] and in test [9] was inactive. The max response in [8] (setting [15]) came out at 4.98%; in [8] (setting [16]), 4.86%.

These data come from PubChem BioAssay (NCATS).
